Source: PubChem (several laboratories)
Only a sample is shown.
CYP2C9 inh: inhibitors of human CYP2C9 | P11712 | AID 777 | inhibition, % at 5 µM | 20% of 96,000 active | CYP2C9 Supersomes, luciferin-H conversion, luminescence;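 active = blocking of liver enzyme CYP2C9 beyond about 50% at 5 µM, limit read from the data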
Target sequence (P11712 whole entry, looked up): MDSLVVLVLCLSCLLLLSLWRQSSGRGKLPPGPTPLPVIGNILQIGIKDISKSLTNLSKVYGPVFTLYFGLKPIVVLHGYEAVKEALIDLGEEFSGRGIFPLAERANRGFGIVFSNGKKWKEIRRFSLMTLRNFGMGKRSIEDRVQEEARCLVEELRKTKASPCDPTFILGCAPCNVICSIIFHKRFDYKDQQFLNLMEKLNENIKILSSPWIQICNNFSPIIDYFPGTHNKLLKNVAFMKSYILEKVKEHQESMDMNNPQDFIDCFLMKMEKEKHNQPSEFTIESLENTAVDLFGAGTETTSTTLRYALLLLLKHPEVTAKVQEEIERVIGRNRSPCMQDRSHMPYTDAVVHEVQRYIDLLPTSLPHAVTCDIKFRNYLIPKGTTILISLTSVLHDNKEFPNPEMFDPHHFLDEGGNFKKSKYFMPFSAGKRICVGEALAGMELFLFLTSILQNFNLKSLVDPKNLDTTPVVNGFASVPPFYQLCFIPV
CYP2C19 act: cytochrome P450 2C19 (human) activation | activation factor at 5 µM | 96,000 tested, under 10 active | recombinant CYP2C19, luciferin-H EGE luminescence; hits give high values; 0 = fully inhibited enzyme, 1 = untreated enzyme | P33261;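 active = activation factor of at least 2 at 5 µM in the primary screen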;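 also: 0 = wells with 2.5 mM tranylcypromine and 1 = vehicle-only wells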
PostGolgi ctrl: growth of the yeast control strain, post-Golgi counter-screen; AID 738; efflux-deficient yeast background strain, growth absorbance A615, 16 h; 5% of 98,000 active; inhibition, % at 10 µM
PostGolgi yeast: growth inhibition of a yeast mutant, post-Golgi transport screen; post-Golgi transport phenotypic cell assay; inhibition, % at 10 µM; 0.9% of 98,000 active; AID 739;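 also: yeast cells grown in 1536-well plates; yeast grown about 18 h at 30C before absorbance read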
CYP2C9 act: CYP2C9 (human) activation | P11712 | recombinant CYP2C9, luciferin-H conversion, luminescence; hits give high values; factor 1 = untreated enzyme, 0 = blocked | activation factor at 5 µM | 1.4% of 96,000 active | AID 1024;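 active = activation factor of 2 or more for CYP2C9 at a 5 µM dose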;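 also: 0 = sulfaphenazole-blocked wells and 1 = vehicle-only wells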
CYP2C19 inh: human CYP2C19 inhibition | P33261 | CYP2C19 Supersomes, luciferin-H EGE luminescence, 30 min | inhibition, % at 5 µM | 21% of 96,000 active;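 active = CYP2C19 inhibition above a set limit at 5 µM in the primary screen, cut at about 50% in these data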;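 also: plate controls were negative control wells for no effect and 2.5 mM tranylcypromine positive control for full effect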
An asterisk follows results filed as active; . = no result given. Rule as the data show it, unless noted: active = inhibition above about 30%; inactive = the rest.

SMILES | CYP2C9 inh | CYP2C19 act | PostGolgi ctrl | PostGolgi yeast | CYP2C9 act | CYP2C19 inh
CC1CN(c2nc3c(c(=O)n(Cc4ccc(Cl)cc4)c(=O)n3C)n2C)CC(C)O1 (configuration not stated) | 14 | 0.9 | 15 | -3 | 0.9 | 13
COc1ccc(Nc2nc3c(c(=O)n(C)c(=O)n3C)n2CCO)cc1 | 59* | 1 | 3 | -3 | 0.4 | 3
CCOC(=O)c1sc(NC(=O)CSc2n[nH]c(-c3ccccc3)n2)c(C#N)c1C | 72* | 0.8 | 41* | -7 | 0.3 | 19
NC(=O)C(c1ncc(C(F)(F)F)cc1Cl)c1c(Cl)cccc1Cl (configuration not stated) | -4 | 0.6 | -7 | 1 | 1 | 45
CCn1c(SC(C)C(=O)O)nnc1-c1cccnc1 (configuration not stated) | 9 | 0.8 | -6 | 7 | 0.9 | 19
CCCCNC(=O)C(Cc1ccccc1)NS(=O)(=O)c1ccc2c(c1)c(=O)n(C)c(=O)n2C (configuration not stated) | 49 | 0.7 | -11 | -4 | 0.5 | 27
Cc1ccc(NC(=O)N(CCCN2CCOCC2)Cc2cccs2)cc1C | 53* | 0.4 | 9 | 10 | 0.5 | 63*
c1ccc(-c2cc3c(ccc4nonc43)nn2)cc1 | 15 | 1 | 10 | -1 | 0.9 | 5
Cc1ccc(-c2cccc(NC(=O)C3C4C=CC(C4)C3C(=O)O)c2)o1 (configuration not stated) | 2 | 1 | 10 | 24 | 1 | -3
Cc1ccc(C)c(N2CCN(S(=O)(=O)c3ccc4[nH]c(=O)c(=O)[nH]c4c3)CC2)c1 | 66* | 0.8 | -2 | 6 | 0.3 | 16
CC(c1ccco1)N(C(=O)C12CC3CC(CC(C)(C3)C1)C2)c1ccccn1 (configuration not stated) | 23 | 0.6 | 7 | 6 | 0.8 | 42
Cc1cc(C(=O)OCCN2C(=O)c3ccccc3C2=O)c2ccccc2n1 | 75* | 0.3 | 10 | -2 | 0.2 | 68*
Cn1c(N)c(C(=O)COC(=O)C2CCC(C(C)(C)C)CC2)c(=O)n(C)c1=O (configuration not stated) | -32 | 0.8 | 18 | 16 | 1.3 | 19
CC1(C)CCN(Cc2ccccc2)C1CC#N (configuration not stated) | -5 | 0.4 | -10 | -2 | 1.1 | 60*
O=C(/C=C/c1ccc(O)cc1)c1ccc(NC2=C(N3CCCCC3)C(=O)c3ccccc3C2=O)cc1 | 49 | 0.3 | 10 | 6 | 0.5 | 69*
CC(=O)c1cnc2c(C(=O)O)cnn2c1C | -34 | 1 | -3 | 4 | 1.3 | -3
COc1ccccc1NC(=O)CNC(=O)c1ccc(F)cc1 | 1 | 0.8 | 13 | 2 | 1 | 20
COc1ccc(CNc2nc3nc4c(c(=O)n3[nH]2)CCC4)cc1 | 17 | 1 | 10 | 14 | 0.8 | -1
CCOC(=O)c1cc2sc(C)cc2n1C(C)C(=O)OCC (configuration not stated) | 54* | 0 | 17 | 12 | 0.5 | 95*
COc1ccc(C2(NC(C)=O)CCN(C(=O)c3ccco3)CC2)cc1 | 40 | 0.7 | 2 | 24 | 0.6 | 29
Cc1occc1C(=O)NCCc1cccc(Cl)c1 | 64* | 0.1 | 1 | -1 | 0.4 | 92*
Cc1cc(C)n(C(=O)CNC(=O)Cc2ccccc2)n1 | -59 | 0.8 | 2 | 19 | 1.6 | 17
COC(=O)c1sccc1-c1ccc(C(=O)Nc2ccccc2)o1 | 16 | 0.8 | 19 | -1 | 0.8 | 15
CS(=O)(=O)N(CC(=O)Nc1cc(Cl)ccc1Cl)c1ccccc1 | 65* | 0.6 | -4 | -11 | 0.4 | 36
Cc1nnc(NC(=O)C2CCCO2)s1 (configuration not stated) | . | . | 7 | 5 | . | .
SMILES | CYP2C9 inh | CYP2C19 act | PostGolgi ctrl | PostGolgi yeast | CYP2C9 act | CYP2C19 inh
CCN(CC)c1ccc(NC(=O)OC)cc1 | 63* | 0.9 | -1 | 8 | 0.4 | 10
CC(CSc1nc2ccccc2s1)Cn1c(N2CCCC2)nc2c1c(=O)[nH]c(=O)n2C (configuration not stated) | 21 | 1 | 24 | 18 | 0.8 | 4
COc1n[nH]c2nncnc12 | -24 | 1.2 | 24 | -2 | 1.2 | -21
Cc1cc(C)n2c(SCC(=O)Nc3cc(C)on3)nnc2n1 | . | . | 5 | 1 | . | .
Cc1cc(C)c(S(C)(=O)=O)c(S(=O)c2ccc(Cl)cc2)n1 (configuration not stated) | 58* | 1 | 24 | -2 | 0.4 | 1
CN(NC(N)=O)c1ncc(C(F)(F)F)cc1Cl | 0 | 0.9 | -2 | 24 | 1 | 5
